A selection: hits, their analogues and other compounds. The true share with any hit is near 3.2%.
Caspase-1 inhib: caspase-1 (human) inhibition, allosteric or competitive; actives 0.03% (n = 75,000); Caspase-1 enzyme, Ac-WEHD-AFC fluorogenic rate; Potency, µM (series often up to 57.5 µM), inactives show at the top dose activity change, negative = inhibition, usual class: inhibitors; AID 900;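 also: plate controls were vehicle for no effect and no substrate for full effect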
Casp7 inh: blocks human caspase-7 allosterically or competitively; recombinant caspase-7, Ac-DEVD-AFC fluorescence rate; Potency, µM (titrated, usually from 57.5 µM), for the others: top-dose activity change, negative = inhibition, actives largely listed as inhibitors; actives 0.02% (n = 75,000); active = well fitted inhibition curve with a large enough effect in the main read-out, with a control signal flat, not every such curve was filed as active; inconclusive = small, poorly fitted or top-dose-only effect, or a change in a side signal; also: % of control where 0% means no effect
15-hLO inh: blocks human 15-lipoxygenase activity. purified 15hLO-1, xylenol orange hydroperoxide absorbance. P16050. actives 1.4% (n = 74,000). Potency, µM (titrated, usually from 57.1 µM), without a hit: at the highest dose activity change, negative = inhibition, usual class: inhibitors; also: % is scaled to controls: 0 for no effect and ±100 for the full control effect; nearly all actives have a fitted effect of over 55% in size
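Compounds were preincubated 15 min at room temperature with 40 nM purified human enzyme (25 mM Hepes pH 7.5, 0.01% Triton X-100); 50 uM arachidonic acid reacted 6 min. Fe-xylenol orange detection, 30 min, absorbance ratio 573/405 nm.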
Tau fil binding: binds recombinant human tau filaments; P10636; recombinant tau filaments, thioflavin S fluorescence, 15 h; filaments grown with octadecylsulfate alongside compound; Potency, µM (highest dose often 57.1 µM), without a hit: at the highest dose activity change, negative = inhibition; actives 2% (n = 71,000); AID 596;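 also: % is scaled to controls: 0 for no effect and ±100 for the full control effect; actives lower thioflavin S fluorescence by blocking filaments or displacing dye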
Target sequence (P10636 whole entry, looked up): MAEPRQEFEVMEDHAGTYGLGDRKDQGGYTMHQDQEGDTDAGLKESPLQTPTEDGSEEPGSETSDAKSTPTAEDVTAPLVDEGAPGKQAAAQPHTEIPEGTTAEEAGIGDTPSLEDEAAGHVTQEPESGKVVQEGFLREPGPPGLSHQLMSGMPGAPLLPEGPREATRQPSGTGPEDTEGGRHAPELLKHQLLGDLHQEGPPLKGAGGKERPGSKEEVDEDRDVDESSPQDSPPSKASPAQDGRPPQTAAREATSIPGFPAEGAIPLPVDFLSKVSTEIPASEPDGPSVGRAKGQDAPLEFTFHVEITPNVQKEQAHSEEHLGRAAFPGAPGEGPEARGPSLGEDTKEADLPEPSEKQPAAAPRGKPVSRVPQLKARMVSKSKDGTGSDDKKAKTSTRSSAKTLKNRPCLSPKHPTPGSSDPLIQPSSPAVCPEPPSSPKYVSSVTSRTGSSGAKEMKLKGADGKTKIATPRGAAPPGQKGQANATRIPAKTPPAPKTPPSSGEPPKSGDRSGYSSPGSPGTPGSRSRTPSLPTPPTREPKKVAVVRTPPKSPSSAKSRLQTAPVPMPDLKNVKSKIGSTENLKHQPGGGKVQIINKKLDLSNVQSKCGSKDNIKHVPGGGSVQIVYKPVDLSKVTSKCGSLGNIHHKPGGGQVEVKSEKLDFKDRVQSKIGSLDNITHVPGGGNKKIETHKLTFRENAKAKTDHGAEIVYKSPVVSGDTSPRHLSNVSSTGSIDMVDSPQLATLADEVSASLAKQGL
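Thioflavine S fluorescence (ex 450, em 510 nm) reports filaments formed from 1 uM human tau plus 30 uM ODS over 15 h at 37 C (10 mM HEPES pH 7.4, 100 mM NaCl, 5 mM DTT); compounds displacing dye or blocking filaments lower signal.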
Pol III holo inh: blocks replication by bacterial DNA polymerase III holoenzyme. reconstituted DNA polymerase III holoenzyme replication, biochemical. Potency, µM (titrated, usually from 57.1 µM), for inactives: at the top dose activity change, negative = inhibition. actives 0.25% (n = 71,000). AID 603; also: % is scaled to controls: 0 for no effect and ±100 for the full control effect
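Reconstituted *E. coli* holoenzyme (0.35 nM Pol III, 1 nM beta, 154 nM SSB, 2 nM primase) was preincubated with compound for 15 min at RT. Synthesis on 1.4 nM ssM13Gori ran 35 min, then was stopped with PicoGreen/EDTA and read as dsDNA fluorescence.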
Starred values were filed as active, the others as inactive; i = inactive; ? = inconclusive; nt = not tested or not shown; [ ] = another dose, or the depositor's remark. Unless noted, calls follow the shape of the dose curve; as a rule, active = well fitted curve in the direction sought with a large enough effect; inconclusive = small, poorly fitted or top-dose-only effect, or another doubt; inactive = no such curve, though single readings can be large; an effect the other way counts as inactive or inconclusive. Potency is read from the fitted curve at half-maximal effect.

SMILES | Caspase-1 inhib | Casp7 inh | 15-hLO inh | Tau fil binding | Pol III holo inh
CC(C)=C1CCC(C)CC1=O (stereo unspecified) | 1.0% | 0.4% | -9.3% | -0.2% | -1.6%
CCc1ccc(C2C(C#N)=C(N)SC(N)=C2C#N)s1 | ? | ? | 10µM* | 25.1µM* | -4.2%
Cc1ccc2c(c1)[C@H]1OCC[C@H]1[C@@H](c1ccncc1)N2 | 0.2% | 0.3% | 7.0% | -10.5% | 0.0%
OC(CN(c1ccccc1)c1ccccc1)Cn1cnc2ccccc21 (stereo unspecified) | -3.8% | -14.9% | 16.0% | 12.6µM* | 4.8%
Nc1ccc(-c2ccc(Nc3cc(S(=O)(=O)O)c(N)c4c3C(=O)c3ccccc3C4=O)cc2)c(S(=O)(=O)O)c1 | -0.6%[11.5 µM] | -19.7%[11.5 µM] | ? | -8.8%[11.4 µM] | -1.8%[11.4 µM]
CCOc1cc(N2CCOCC2)c(OCC)cc1NC(=O)CCC1CCCC1 | 0.9% | -1.7% | -2.6% | -11.0% | 0.1%
COC(=O)c1ccc(CCc2cc(O)ccc2O)cc1 | -1.1%[11.5 µM] | 2.9%[11.5 µM] | 1.58µM* | 3.0%[11.4 µM] | -9.2%[11.4 µM]
O=C(Nc1ccc2c(c1)OCO2)c1cnn2c(C(F)(F)F)cc(-c3ccco3)nc12 | 0.0% | -0.7% | 3.1% | 0.501µM* | -2.0%
CCCCCCCC/C=C\CCCCCCCC(=O)NCCc1ccc(O)c(O)c1 | -0.4% | -3.1% | 3.98µM* | -8.8% | -0.2%
COc1cccc(S(=O)(=O)Nc2ccc(C(=O)N3CCN(C(=O)c4ccco4)CC3)cc2)c1 | -0.4% | 0.0% | 5.6% | 18.4% | 1.2%
CCOC(=O)CCN1C(=O)[C@@H]2[C@H]3C(=CC[C@H]2C1=O)C(=O)[C@H]1O[C@H]1[C@H]3O | ? | ? | -11.0%[11.4 µM] | nt | nt
CCOC(=O)c1sc(NC(=O)CSc2nnc(-c3ccco3)n2CC)c(C(=O)OCC)c1C | -3.6% | -12.6% | 6.31µM* | 93.9% | -11.7%
Cc1ncc(COP(=O)(O)O)c(C)c1O | -3.2%[11.5 µM] | 2.2%[11.5 µM] | -1.3%[11.4 µM] | 5.7%[11.4 µM] | 4.5%[11.4 µM]
CN=C1N[C@H](c2ccccc2)N(c2ccccc2)S1 | -2.7% | -0.6% | 0.794µM* | ? | -4.0%
O=c1cc(-c2cccc(O)c2)oc2c(O)c(O)ccc12 | -0.9% | -2.1% | ? | ? | ?
CC(C)(Oc1ccc(-c2ccco2)cc1)C(=O)O | -2.6% | 0.2% | 1.9% | 7.6% | -3.4%
O=C1c2ccccc2C(=O)c2c(NC3CCCCC3)ccc(Nc3ccc(S(=O)(=O)O)cc3)c21 | -14.9%[11.5 µM] | -8.9%[11.5 µM] | -26.8%[11.4 µM] | 3.16µM* | -15.2%[11.4 µM]
Cc1nc(Nc2ccccc2)c2nc(-c3ccccc3)n(CCN3CCOCC3)c2n1 | -0.9% | -1.3% | 20µM* | 14.3% | -5.3%
O=C(CCc1nc2ccccc2[nH]1)Nc1ccc2c(c1)OCO2 | 0.0% | -1.9% | -16.9% | 12.6µM* | 0.4%
Cc1nc2c(c(=O)n1CCC1=CCCCC1)c1nc3ccccc3nc1n2/N=C/c1ccco1 | -12.9% | -15.5% | -2.5% | 2µM* | -6.8%
O=C(Nc1ccc2c(c1)nc1n2CCOC1)c1ccco1 | 0.5% | -1.8% | 10.0% | -3.4% | -3.9%
COCCCn1c(-c2ccco2)nc2ccccc2c1=O | 0.7% | 0.9% | 2.3% | 5.6% | -3.9%
OC[C@@H]1NC[C@@H](O)[C@H]1O | 1.7% | -1.2% | 9.6% | -6.4% | -5.5%
O=C(c1ccc(Br)o1)N1CCN(c2ccc3nnc(-c4ccccc4)n3n2)CC1 | -4.7% | -15.9% | 15.8µM* | 203.5% | -7.8%
CCN(CC)CCCC(C)NC(=O)c1ccc(Cc2nc3ccccc3[nH]2)cc1 (stereo unspecified) | -2.1% | 2.0% | 1.8% | nt | nt
SMILES | Caspase-1 inhib | Casp7 inh | 15-hLO inh | Tau fil binding | Pol III holo inh
O=C(O)c1ccccc1NS(=O)(=O)c1ccc2c3c(cccc13)C(=O)N2 | -2.4% | -3.9% | -7.6% | -1.3% | -7.7%
N=c1c(S(=O)(=O)c2ccccc2)cc2c(=O)n3ccccc3nc2n1CC1CCCO1 (stereo unspecified) | nt | ? | -15.9% | 17.7% | -4.4%
COc1ccccc1N1CCN(C/C=C/c2ccc(N(C)C)cc2)CC1 | -1.6% | -0.2% | 25.1µM* | ? | -4.3%
Cc1cccc(Nc2ncc3c(n2)CC(c2ccco2)CC3=O)c1 (stereo unspecified) | -5.2% | -3.1% | -4.4% | 27.6% | 0.1%
COc1cccc(N2CCN(S(=O)(=O)c3ccc4nc(-c5ccccc5)[nH]c4c3)CC2)c1 | -2.3% | -1.2% | -12.5% | 105.8% | -1.9%
Cc1cc(Nc2ccc(N=Nc3ccc(O)c4ncccc34)cc2)nc(C)n1 | -1.3%[11.5 µM] | -3.3%[11.5 µM] | 12.4%[11.4 µM] | -7.9%[11.4 µM] | -7.7%[11.4 µM]
COC(=O)c1ccc(C(NC(=O)OCc2ccccc2)/C(=C/[C@@H](C)C(=O)N[C@@H](CO)Cc2ccccc2)c2cccnc2)cc1 (stereo partly specified) | -3.4% | -3.2% | 25.1µM* | 11.7% | 0.4%
COc1cc(Sc2ccc(C)cc2)c(OC)cc1N | -1.8% | -3.1% | ? | 25.1µM* | 1.7%

Screening data: PubChem BioAssay, National Center for Advancing Translational Sciences (NCATS)
